Measurements as given in PubChem BioAssay AID1259309 (ICCB-Longwood Screening Facility, Harvard Medical School, 2017).
Several values for one entry are separate records, joined by “and”; a condition that tells them apart may be missing. Equal entries are not always repeated. Among all 330,000 compounds or so, about 1,800 (0.55%) were called active. Rule as the data show it: active = growth inhibition above about 68%; inactive = the rest. Only a selection was taken, and actives are over-represented in it overall. Some compounds were tested as several samples or in several runs, with calls that do not always agree.

test: growth inhibition of ugtP-null S. aureus, primary screen, RN4220 ugtP deletion, OD600 (AID 1259309); conditions: 16 h, stronger effect = higher value;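 also: plate controls were untreated wells for no effect and antibiotic for full effect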

| Structure (SMILES) | growth inhibition |
| --- | --- |
| CC(=NNc1nc(-c2ccc(Cl)cc2)cs1)c1cccs1 | -2.32% (inactive) |
| Cc1nc2cc(NC(=O)CSc3nc4c(C)cccc4cc3C#N)ccc2s1 | 96.5% (active) |
| O=C(CNc1ccc2ccccc2c1)NN=Cc1ccc(C(=O)O)cc1 | 1.63% (inactive) |
| CCCCCCCCn1c2c(c(=N)c3c1CCC3)CCCC2 | 100% (active) |
| O=S(=O)(N=C(c1ccccc1Cl)N1CCOCC1)c1ccccc1 | -1.9% (inactive) |
| COc1ccc(Cl)cc1C(=O)NNC(=S)NC(=O)/C=C/c1ccco1 | -0.168% (inactive) |
| CCC(C)Sc1ccc(C2N[C@@](C)(C(=O)OC)C3C(=O)N(C)C(=O)C23)cc1 (some centres not stated) | 2.56% (inactive) |
| NC(=O)C(=O)NN=Cc1cccc(C(F)(F)F)c1 | 6.69% (inactive) |
| O=C(CCl)N(Cc1cccc([N+](=O)[O-])c1)c1cccc(Cl)c1 | 97.8% (active) |
| CCN1C(=O)C2C(C1=O)C(c1ccccc1)N1C(=O)c3ccccc3NC(=O)C21 (configuration not stated) | -13.8% (inactive) |
| COc1ccc(NC(=O)/C(Cl)=C(/Cl)S(=O)Cc2ccc(C)cc2)cn1 (configuration not stated) | 99.4% (active) |
| CC(=O)CC1c2cc(C(F)(F)F)ccc2S(=O)(=O)N1C1CCCC1 (configuration not stated) | -1.55% (inactive) |
| CCCn1c(=O)c(C(=O)NN=Cc2ccc(F)cc2)c(O)c2ccccc21 | 101% (active) |
| Cn1cc(Cl)c(C(=O)NNC(=S)Nc2cccc(Cl)c2)n1 | -5.85% (inactive) |
| Cc1[nH]n(-c2cccc(Cl)c2)c(=O)c1-c1ccc(Cl)cc1 | 87.7% (active) |
| CCOC(=O)NN=Cc1ccc(C)o1 | 3.13% (inactive) |
| COc1ccc2c(c1)OC(O)(C(F)(F)C(F)F)CC2=O (configuration not stated) | 99.4% (active) |
| COc1ccc(S(=O)(=O)Nc2cccc3c2OC(CN(C)Cc2ccc(Cl)c(Cl)c2)C(C)CN(C(C)CO)C3=O)cc1 (configuration not stated) | 11.2% (inactive) |
| O=c1c2nnn(-c3ccccc3)c2ncn1CC=Cc1ccccc1 | 12.1% (inactive) |
| CC(C)c1ccc2c(c1)c(SC(C)(C)C)c(CC(C)(C)C(=O)O)n2Cc1ccc(Cl)cc1 | 101% (active) |
| Cc1ccccc1NC(=O)CSC(=O)c1ccccc1 | 5.32% (inactive) |
| O=C(COC(=O)C=Cc1ccccc1)Nc1cc(C(F)(F)F)ccc1N1CCOCC1 | -9.22% (inactive) |
| CCOC(=O)CN1C(=O)NC(c2ccco2)C(C(C)=O)=C1C (configuration not stated) | -0.836% (inactive) |

| Structure (SMILES) | growth inhibition |
| --- | --- |
| O=C(O)CS/C(=C\c1ccc(F)cc1)c1nc2ccccc2s1 | -0.309% (inactive) |
| CCCCCn1c(=O)c(C(=O)NCc2ccccn2)c(O)c2ccccc21 | 10.1% (inactive) |
| COC(=O)c1ccc(SCc2ccccc2)nc1 | 3.84% (inactive) |
| NCCCCC(C(=O)N1CCNCC1)n1cc(CCC(=O)O)nn1 (configuration not stated) | 3.28% (inactive) |
| CCOc1ccc(-c2cc(C)[n+](CCN(CC)CC)c(-c3ccc(OCC)cc3)c2)cc1 | 97.1% (active) |
| COc1ccccc1C(=O)NC(=S)Nc1ccccc1N1CCCCC1 | 93.3% (active) |
| S=C(NCCN1CCOCC1)NN=Cc1ccccc1 | -0.962% (inactive) |
| COc1ccc(S(=O)(=O)N2CCN(c3ncnc4c(-c5ccccc5)nsc34)CC2)cc1 | 5.08% (inactive) |
| CC1CN(C(=S)Nc2ccccc2F)CC(C)O1 (configuration not stated) | 2.47% (inactive) |
| CC(C)=CCCC1(C)C=Cc2c(ccc3c2[nH]c2cc(O)c(C)cc23)O1 (configuration not stated) | 95.6% (active) |
| O=C(/C=C/c1ccco1)NC(=S)N1CCCCC1 | 7.55% (inactive) |
| COc1ccc(/C=C/C(=O)c2cc(Br)ccc(=O)c2O)cc1 | 95.4% (active) |
| COc1cc(C(c2c(O)c3ccccc3oc2=O)c2c(C)n(C)n(-c3ccccc3)c2=O)ccc1O (configuration not stated) | 82.9% (active) |
| CC(Cc1ccccc1)=NNC(=O)CNC(=O)Cc1ccccc1 | 2.62% (inactive) |
| CCOc1cc(C=NNC(=O)c2nnn(-c3nonc3N)c2C)ccc1OCc1cccc(F)c1 | -21.1% (inactive) |
| COc1ccc(C(C)=NNC(=O)c2cccc(S(=O)(=O)N3CCCC3)c2)c(O)c1 | 4.49% (inactive) |
| COc1cccc(C2C3=C(N=c4sc(=Cc5cccc(O)c5)c(=O)n42)c2ccccc2CC3)c1OC (configuration not stated) | -7.58% (inactive) |
| Oc1ccccc1C=NNc1nccnc1Cl | 0.00308% (inactive) |
| CNC(=O)CCCCC(=O)NN=Cc1ccc(Cl)cc1Cl | -1.21% (inactive) |
| CCOC(=O)c1c(NC(=O)Cn2nc(C(F)(F)F)cc2C)sc2c1CCC2 | 2.33% (inactive) |
| Cc1ccc(C(=O)NCCN2C3=NCC(Cc4ccc(O)cc4)N3CC2Cc2ccc(O)cc2)cc1Br (configuration not stated) | -5.82% (inactive) |
| CCc1ccc(NC(=O)c2ccc(Cn3cc([N+](=O)[O-])cn3)cc2)cc1 | 5.62% (inactive) |
| COc1ccc(NC(=O)ON=Cc2ccc(Br)cc2)cc1 | 4.87% (inactive) |

| Structure (SMILES) | growth inhibition |
| --- | --- |
| Cc1ccc(C(=O)/C=C/c2c(C)nn(-c3ccccc3)c2Cl)cc1 | -4.9% (inactive) |
| Cc1cc([N+](=O)[O-])cc(C=NNC(=O)C2COc3ccccc3O2)c1O (configuration not stated) | 9.3% (inactive) |
| C#CCOCCOCCOCCNc1nc(N2CCN(C(=O)C(CCCCN)n3cc(CCCC)nn3)CC2)nc(N2CCN(C(=O)C(C(C)CC)n3cc(CCCN=C(N)N)nn3)CC2)n1 (configuration not stated) | 11.2% (inactive) |
| O=C(NCc1ccc2c(c1)OCO2)c1c(-c2ccsc2)sc2ccccc12 | 13.5% (inactive) |
| O=C(OCC(=O)c1c[nH]c2ccccc12)c1cccc(O)c1 | -15.2% (inactive) |
| Cc1cc(C)c(C#N)c(SCC(=O)Nc2ccccc2)n1 | -0.258% (inactive) |
| COc1ccc(-c2nc(N)ncc2-c2ccc(Cl)cc2)c(O)c1 | -8.46% (inactive) |
| COc1ccc(C2CC(=O)C=C(c3ccc4ccn(C)c4c3)C2)cc1 (configuration not stated) | 4.99% (inactive) |
| OCCC1CC(O)C(O)[C@]2(Cc3ccccc3O2)O1 (some centres not stated) | -11.4% (inactive) and -1.82% (inactive) and 6.13% (inactive) |
| O=C(NC(Nc1nc2ccc([N+](=O)[O-])cc2s1)(C(F)(F)F)C(F)(F)F)c1ccccc1 | 100% (active) |
| Cc1cc(C(=O)NN=C2CCCC(C)C2)n[nH]1 (configuration not stated) | 1.57% (inactive) |
| Cc1ccc(C=NNC(=O)CSc2nc3ccccc3n2C)s1 | 0.402% (inactive) |
| COc1ccc(N(CC(=O)NN=Cc2ccco2)S(=O)(=O)c2ccccc2)cc1Cl | 2.1% (inactive) |
| CCCOC(=O)Nc1sc2c(c1C(=O)OCC)CCC2 | 91.5% (active) |
| COC(=O)C1=C(C(=O)OC)C2N(C)c3ccccc3[C@@]23CC(CO)N(C(=O)c2cccs2)C3=N1 (some centres not stated) | 3.42% (inactive) |
| CCCn1c(=O)c(-c2ccccc2)c(O)c2ccccc21 | 10.2% (inactive) |
| Cc1cc(=O)n2[nH]c(-c3cccc(Cl)c3)cc2n1 | -2.61% (inactive) |
| COc1ccc(-c2csc3ncnc(N4CCN(S(=O)(=O)c5cccc(F)c5)CC4)c23)cc1 | -16.7% (inactive) |
| COc1ccc(C(=O)Nc2ccccc2C(=O)NN=Cc2ccccc2OC)cc1 | 10.4% (inactive) |
| CC(=O)c1cccc(NC(=O)C2COc3ccccc3O2)c1 (configuration not stated) | 8.46% (inactive) |
| COC(=O)C1=C(c2ccc(S(C)(=O)=O)cc2)CC2CCC1N2C(=O)N1CCCC1 (configuration not stated) | 2.31% (inactive) |
| Clc1ccc(Nc2ccc3ccccc3n2)cc1 | -34.6% (inactive) |
| O=c1c2ccccc2nc(/C=C/c2ccco2)n1-c1ccccc1O | 92% (active) |

| Structure (SMILES) | growth inhibition |
| --- | --- |
| Cc1nnc(SCC2=C(C(=O)O)N3C(=O)C(NC(=O)Cn4nc(C)c(Cl)c4C)C3SC2)s1 (configuration not stated) | 97.9% (active) |
| Fc1cccc(C=NN=Cc2cccc(F)c2)c1 | 2.16% (inactive) |
| CCCn1c(=O)c(C(=O)Nc2cc(C)ccn2)c(O)c2ccccc21 | 11.7% (inactive) |
| COCc1cc(C)nc(OCC(=O)NN=Cc2ccc(C)cc2)c1C#N | 3.45% (inactive) |
| CCN(CC)CCCSc1nc2ccccc2s1 | 5.71% (inactive) |
| Cc1ccc(O)c(-c2cc(C(=O)NCc3ccccc3)[nH]n2)c1 | 7.53% (inactive) |
| CCC(=NOC(=O)c1cccc(C)c1)C(=O)c1cccs1 | -0.652% (inactive) |
| O=C(Cc1ccccc1)NNC1CC(=O)N(c2ccc(Br)cc2)C1=O (configuration not stated) | -0.3% (inactive) |
| CCOc1ccc(N2C(=O)CC(S/C(N)=N/N=Cc3cccs3)C2=O)cc1 (configuration not stated) | 4.39% (inactive) |
| Cc1ccc(-c2nc(C#N)c(NCCCn3ccnc3)o2)cc1 | -7.44% (inactive) |
| Cc1ccc(S(=O)(=O)N=Cc2ccco2)cc1 | 4.28% (inactive) |
| COc1ccc(C(CCN(Cc2ccc(OC)c(OC)c2)C(=O)CCl)c2ccccc2)cc1 (configuration not stated) | 98% (active) |
| CC(C)CC(=O)NC(=S)Nc1cc(C(=O)O)ccc1Cl | 9.77% (inactive) |
| CC(=NNc1ccc(S(=O)(=O)N2CCCCC2)cn1)c1ccc(O)cc1 | -0.0996% (inactive) |
| CCn1c(/C=C/c2ccc([N+](=O)[O-])o2)nc2ccccc2c1=O | 11.7% (inactive) |
| Cn1cccc1CC(=O)NN=Cc1ccco1 | -0.545% (inactive) |
| CCOc1ccc(C=NNc2cc(N3CCOCC3)nc(C)n2)c(O)c1 | 1.85% (inactive) |
| Cc1c(CN2CCC(CO)(CCOc3ccccc3)CC2)[nH]c2ccc(Cl)cc12 | 95.4% (active) |
| CCOc1ccccc1C=NNC(=O)c1nnn(-c2nonc2N)c1CN1CCCCCC1 | 2.59% (inactive) |
| O=C(COC(=O)c1ccc(F)cc1)NCC1COc2ccccc2O1 (configuration not stated) | -4.48% (inactive) |
| OCCC1CC(O)C(O)[C@@]2(CCCc3ccccc3O2)O1 (some centres not stated) | -2.74% (inactive) and 36.1% (inactive) and 95.4% (active) |
| CC(C)(C)Cc1nnc(NC(=O)c2cc(-c3ccccc3)nc3ccccc23)s1 | -17.6% (inactive) |
| CCC(=O)N(C)CCc1cc2c(c(OC)c1C=NNC(=O)c1ccccc1O)OCO2 | 9.87% (inactive) |
